Results as given in PubChem BioAssay (NCI).
About 83,000 compounds went through this panel and 20% of them were active in at least one assay; those are over-represented in the sample as a whole.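 Testing used 96-well plates and a 48-hour single-concentration exposure. Example: -40 means 40% of the starting cells died.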 A number with no mark means an inactive call. Activity calls are given as the source filed them. The calls were made as follows: active = growth percent below 10; inactive = the rest.

Assays:
Assay in all cases: NCI-60 one-dose screen, 48 h (100 = growth as untreated, 0 = no growth, -100 = all killed)
Settings in all cases: 10 µM unless noted
[1] = system: T-47D breast
[2] = system: BT-549 breast
[3] = system: MDA-MB-435 melanoma
[4] = system: SW-620 colon
[5] = system: MCF7 breast
[6] = system: HCT-116 colon
[7] = system: HCC-2998 colon
[8] = system: KM12 colon

SMILES	growth [1]	growth [2]	growth [3]	growth [4]	growth [5]	growth [6]	growth [7]	growth [8]
COc1ccc(OC)c(C(=O)c2oc3ccc(Br)cc3c2N)c1	37.9%	27.8%	-64.7% (active)	16.2%	15.5%	16.8%	36.9%	30.6%
Cc1ccc(-c2csc3nc(C)c(CCCl)c(=O)n23)cc1	76.7%	119%	97.3%	99.2%	78.3%	89.4%	109%	103%
O=C(NNC(=S)Nc1ccccc1)c1ccccn1	53.2%	55.1%	48.4%	42.1%	27.2%	26.7%	40.6%	32.1%
C=C1C(=O)O[C@H]2[C@H]1CC/C(COC(=O)NCCc1cccc(OC)c1)=C\CC[C@@]1(C)O[C@@H]21	20.4%	27.8%	39.6%	-10.8% (active)	14.7%	-63.9% (active)	83.5%	63.7%
COc1cc2nc(N3CCC[C@@H](NC4=CC(=O)c5ccccc5C4=O)C3)nc(N)c2cc1OC	-40.9% (active)	118%	64.7%	-60.6% (active)	-63.3% (active)	-83.6% (active)	106%	-35.2% (active)
CC(CCc1ccccc1)NC(=O)c1n[nH]c(=O)c2ccccc12 (centres undefined)	95.8%	98.9%	108%	100%	90.7%	97%	156%	109%
NC(=O)c1cccc(N2Cc3ccccc3OC3=C2C(=O)c2c(O)ccc(O)c2C3=O)c1	-36.9% (active)	-56.8% (active)	-27.3% (active)	-66.6% (active)	-22.3% (active)	-69.1% (active)	-21.1% (active)	-48.9% (active)
Cc1cccc(NC(=O)c2sc3nc4c(cc3c2N)CCC4)c1C	64%	61.7%	-26.9% (active)	28.6%	13%	19.7%	33.1%	12.2%
CC/C=C\C[C@H]1C/C=C2/C(=O)C(Cl)=C[C@@H]2C/C=C\CCCC(=O)O1	-16.1% (active)	-75% (active)	-74.8% (active)	-74.8% (active)	-40.4% (active)	-81% (active)	-80.2% (active)	-74.3% (active)
CC(Cc1nnc(SCC(=O)Nc2ccc(I)cc2)n1N)c1ccccc1 (centres undefined)	71.2%	97.4%	99.9%	95.5%	93.4%	68.6%	86.7%	95.8%
O=C(CCl)NCCNc1nccc(Nc2ccc(S(=O)(=O)Nc3ccccn3)cc2)n1	9.1% (active)	-5.35% (active)	7.62% (active)	8.07% (active)	11%	-44.6% (active)	99.7%	34%
CCO/C=N/NC(=O)c1ccncc1	106%	114%	110%	104%	101%	105%	113%	106%
COc1ccc(-n2cnc3c(sc4ncc(Cl)cc43)c2=O)cc1	86.1%	94.9%	77.4%	98.3%	101%	54.5%	116%	55.1%
COc1ccc(C2=CC(c3ccc(Oc4ccnc5cc(Cl)ccc45)c(OC)c3)c3c(nc(OC)[nH]c3=O)N2)cc1 (centres undefined)	53.8%	39.5%	71.3%	50.2%	35.7%	35.8%	84.3%	65.5%
CCN(C(=O)c1cc2ccccc2[nH]1)[C@H]1CCC[C@@H](NCc2ccc(OC)cc2)C1	82.7%	102%	93.1%	91.2%	84%	92.1%	78.3%	90.4%
O=Nc1c(-c2c(O)[nH]c3ccc([N+](=O)[O-])cc23)[nH]c2ccc(O)cc12	16.8%	4.59% (active)	9.35% (active)	3.18% (active)	2.75% (active)	2.29% (active)	8.93% (active)	-33% (active)
COc1ccc(/C=C/C(=O)c2ccc(B(O)O)cc2)cc1O	79.2%	64.8%	3.03% (active)	28.5%	20.2%	1.46% (active)	49.8%	9.39% (active)
CCOC(=O)c1cc(/C(=N\O)c2cc(OC)c(OC)c(OC)c2)n2cc(C)cc(C)c12	26.9%	28.6%	-22.7% (active)	13.3%	13.6%	-6.14% (active)	67.5%	20.7%
Cc1cc(C(=O)O)c(N)c(C)n1	112%	106%	107%	106%	93.6%	102%	111%	110%
Cc1sc2nc(CSc3nnc(-c4ccco4)o3)[nH]c(=O)c2c1C	95.4%	102%	105%	101%	104%	115%	124%	118%
COc1cccc2nc(Nc3ccc(NC(=O)c4ccc5ncccc5c4)cc3)ccc12	68%	69.7%	88.7%	97.7%	70.3%	84.5%	96.4%	65.6%
O=C(O)c1ccc(-n2cc(CNc3ccc(C(F)(F)F)cc3)c(-c3ccccc3)n2)cc1	79.2%	99.1%	90.8%	98.2%	81.8%	101%	108%	84.7%
COc1cc(CNC(=O)CCSc2nc3ccccc3c(=O)n2Cc2cc(OC)c(OC)c(OC)c2)cc(OC)c1OC	29.3%	48.3%	-28.7% (active)	23.9%	15.4%	17%	86%	17.3%
CC(=O)Nc1nc(C(=O)N2N=C(C)/C(=C/c3cccs3)C2=O)cs1	100%	97%	103%	110%	90.8%	100%	108%	110%
Cc1nc(Nc2cccnc2)sc1C(=O)/C=C/c1ccc(F)cc1	30.2%	1.57% (active)	2.86% (active)	9.84% (active)	14.2%	3.7% (active)	83.4%	11.3%
N=C(N)c1ccc(-c2ccc(-c3ccc(Cl)cc3)o2)nc1	-75.4% (active)	-88% (active)	-84.5% (active)	-93.4% (active)	-81.4% (active)	-84.4% (active)	-71.9% (active)	-93.4% (active)
COc1ccccc1OCC(=O)Nc1sc2c(c1C(N)=O)CCC2	62.5%	85.6%	78.9%	64.5%	27.8%	63.1%	58.8%	105%
CCCOC(=O)C1(O)CCCC1	97.2%	113%	101%	104%	97.9%	97.3%	108%	116%
